± gives the standard deviation of the averaged measurements.
Test system: A549
Assay: relative viability (normalised to negative control = 1, bortezomib = 0) (fraction); higher = less cytotoxic
Details: inflammatory serum-free RHB-A with cytokines + LPS, 5 d + 24 h CellTiter-Blue
[1] = compound 30 nM, GSK126 pretreatment: 5 uM GSK126
[2] = compound 30 nM, GSK126 pretreatment: none (vehicle)
[3] = compound 300 nM, GSK126 pretreatment: 5 uM GSK126
[4] = compound 300 nM, GSK126 pretreatment: none (vehicle)

Row | Structure (SMILES) | relative viability [1] | relative viability [2] | relative viability [3] | relative viability [4]
1 | CC(=O)O[C@]1(C(C)=O)CC[C@H]2[C@@H]3C=C(C)C4=CC(=O)CC[C@]4(C)[C@H]3CC[C@@]21C [Megestrol acetate] | 1.35 ± 0.04 | 1.21 ± 0.14 | 1.48 ± 0.078 | 1.55 ± 0.085
2 | CN(c1ncccc1CNc1nc(Nc2ccc3c(c2)CC(=O)N3)ncc1C(F)(F)F)S(C)(=O)=O | 0.902 ± 0.22 | 0.907 ± 0.16 | 0.907 ± 0.12 | 0.891 ± 0.13
3 | Nc1nc2[nH]cnc2c(=S)[nH]1 [Thioguanine] | 0.978 ± 0.039 | 0.929 ± 0.043 | 0.917 ± 0.045 | 1 ± 0.073
4 | COc1cc2c(Oc3ccc4[nH]c(C)cc4c3F)ncnc2cc1OCCCN1CCCC1 [Cediranib(AZD2171)] | 0.943 ± 0.053 | 0.968 ± 0.019 | 0.981 ± 0.11 | 0.996 ± 0.051
5 | CN(C)C1CCN(C(=O)c2ccc(NC(=O)Nc3ccc(-c4nc(N5CCOCC5)nc(N5CCOCC5)n4)cc3)cc2)CC1 | 0.329 ± 0.01 | 0.428 ± 0.011 | 0.0588 ± 0.0043 | 0.088 ± 0.0042
6 | O=C1C(c2c(O)[nH]c3ccccc23)=Nc2ccccc21 [Indirubin; INDIRUBIN] | 0.788 ± 0.038 | 0.796 ± 0.041 | 0.762 ± 0.078 | 0.807 ± 0.045
7 | Cc1cc(Nc2cc(CN3CCOCC3)c3nc(C)c(Cc4ccc(Cl)cc4F)n3n2)n[nH]1 | 0.974 ± 0.13 | 0.988 ± 0.062 | 1.24 ± 0.078 | 1.23 ± 0.03
8 | Cc1csc(-c2nnc(Nc3ccc(Oc4ncccc4-c4ccnc(N)n4)cc3)c3ccccc23)c1 | 0.692 ± 0.11 | 0.593 ± 0.11 | 0.512 ± 0.076 | 0.441 ± 0.061
9 | Cc1nc(Nc2ncc(C(=O)Nc3c(C)cccc3Cl)s2)cc(N2CCN(CCO)CC2)n1 [Dasatinib] | 0.89 ± 0.089 | 0.882 ± 0.093 | 1.03 ± 0.077 | 0.956 ± 0.12
10 | COc1cc2c(Nc3ccc(NC(=O)c4ccccc4)cc3)ncnc2cc1OCCCN1CCOCC1 | 1.04 ± 0.053 | 0.992 ± 0.1 | 0.963 ± 0.07 | 0.9853 ± 0.0095
11 | CCS(=O)(=O)c1cccc(-c2cc(C(=O)NC3CCN(C)CC3)c(C)c3[nH]c4ncc(C)cc4c23)c1 | 0.702 ± 0.12 | 0.72 ± 0.058 | 0.553 ± 0.083 | 0.485 ± 0.031
12 | N#Cc1c(O)c2c(-c3ccc(-c4ccccc4O)cc3)csc2[nH]c1=O | 0.86 ± 0.15 | 0.937 ± 0.13 | 0.938 ± 0.18 | 0.942 ± 0.11
13 | CNC(=O)c1c(F)cccc1Nc1nc(Nc2cc3c(cc2OC)CCN3C(=O)CN(C)C)nc2[nH]ccc12 | 0.762 ± 0.059 | 0.792 ± 0.067 | 0.295 ± 0.019 | 0.431 ± 0.015
14 | O=C(NC[C@H](O)CO)c1ccncc1Nc1ccc(I)cc1F | 0.247 ± 0.056 | 0.352 ± 0.0078 | 0.126 ± 0.019 | 0.159 ± 0.025
15 | Cn1cc(C2=C(c3ccc(Cl)cc3Cl)C(=O)NC2=O)c2ccccc21 | 0.787 ± 0.042 | 0.778 ± 0.046 | 0.695 ± 0.079 | 0.802 ± 0.05
16 | CC(=O)c1c(C)c2cnc(Nc3ccc(N4CCNCC4)cn3)nc2n(C2CCCC2)c1=O | 0.89 ± 0.074 | 0.913 ± 0.063 | 0.903 ± 0.087 | 0.931 ± 0.064
17 | O=C(Nc1ccc(OC(F)(F)F)cc1)c1sccc1NCc1ccnc2ccccc12 | 1.07 ± 0.025 | 1.05 ± 0.035 | 1.15 ± 0.16 | 1.2 ± 0.036
18 | C[C@@H]1CN(CC(=O)Nc2ccc3c(c2)Cc2cccc(-c4cc(=O)cc(N5CCOCC5)o4)c2S3)C[C@H](C)O1 | 0.816 ± 0.029 | 0.857 ± 0.089 | 0.907 ± 0.043 | 0.943 ± 0.024
19 | Nc1nc(Nc2ccc(S(N)(=O)=O)cc2)nn1C(=O)c1c(F)cccc1F | 0.96 ± 0.1 | 0.927 ± 0.15 | 1.12 ± 0.067 | 1.07 ± 0.099
20 | O=C(Nc1c[nH]nc1-c1nc2ccc(CN3CCOCC3)cc2[nH]1)NC1CC1 | 0.71 ± 0.039 | 0.663 ± 0.021 | 0.336 ± 0.034 | 0.279 ± 0.077
21 | CN(C)/N=N/c1[nH]cnc1C(N)=O [Dacarbazine] | 0.931 ± 0.18 | 0.992 ± 0.11 | 1.05 ± 0.11 | 1.07 ± 0.031
22 | CC1=C(/C=C/C(C)=C/C=C/C(C)=C/C(=O)O)C(C)(C)CCC1 [Retinoic acid; Tretinoin; 13-cis-retinoic acid] | 1.04 ± 0.088 | 0.922 ± 0.043 | 1.34 ± 0.05 | 1.14 ± 0.064
